HT1080 IDH1KD tx: qHTS for induction of synthetic lethality in tumor cells producing 2HG: qHTS for the HT-1080-IDH1KD cell line | HT-1080 IDH1 knockdown viability, ATP luminescence, 48 h | Potency, µM (series often up to 46.1 µM), inactives show at the top dose activity, negative = toxicity, most hits filed as cytotoxic | 360,000 tested, 2% active | AID 686971, 2013;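 further: potency means the concentration at half of the fitted maximal effect; 0% = DMSO wells and -100% = cell-free medium wells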
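After a 2 h attachment period, IDH1KD HT-1080 cells took pin-transferred compound for 48 h at 37 °C; ATP-based luminescence after 10 min room-temperature reagent incubation reported viability.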
IL1B secr inh: qHTS for Inhibitors of Inflammasome Signaling: IL-1-beta AlphaLISA Primary Screen | THP-1 LPS/ATP IL-1B secretion, AlphaLISA, 16 h; hits give low values | activity change, % at 57.5 µM | 360,000 tested, 4.7% active; in the data active means activity change below about -50%; inconclusive means mostly about -30% to -49%
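Secreted IL-1B measured by AlphaLISA bead assay after 16 h compound exposure of THP-1 cells; compounds (final up to 57.5 uM) added 1 h before LPS (250 ng/mL) and ATP (1.25 mM) stimulation; lower signal means less secretion.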
TDP1 cell noCPT: qHTS for Inhibitors of human tyrosyl-DNA phosphodiesterase 1 (TDP1): qHTS in cells in absence of CPT; DT40 Tdp1-/- hTDP1 cells, no CPT, ATP luminescence, 48 h; Potency, µM (highest dose often 46.2 µM), without a hit: at the top dose activity change, negative = growth inhibition, most hits filed as inhibitors; 420,000 tested, 15% active; further: potency means the concentration at half of the fitted maximal effect; nearly all actives have a fitted effect of over 55% in size
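Stably hTDP1-transfected Tdp1-null chicken DT40 cells were treated with library compounds minus camptothecin and grown for at least 48 hr at 37 °C, after which cellular ATP was quantified by luminescence.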
TDP1 cell CPT: qHTS for Inhibitors of human tyrosyl-DNA phosphodiesterase 1 (TDP1): qHTS in cells in presence of CPT. chicken DT40 Tdp1-/-;hTDP1 cells + 20 nM CPT, ATP luminescence, 48 h. Potency, µM (doses to about 46.2 µM), inactives show at the top dose activity change, negative = growth inhibition, actives largely listed as inhibitors. 420,000 tested, 12% active. AID 686979, 2013; further: potency means the concentration at half of the fitted maximal effect; nearly all actives have a fitted effect of over 55% in size
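Chicken DT40 Tdp1-/- cells stably complemented with human TDP1 were seeded at 400 cells/well in medium containing 20 nM camptothecin, exposed to pin-transferred compounds, and grown at 37 °C for at least 48 hr. Viability was read as ATP luminescence.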
HT1080NT lethal: qHTS for induction of synthetic lethality in tumor cells producing 2HG: qHTS for the HT-1080-NT fibrosarcoma cell line | HT-1080-NT fibrosarcoma viability, CellTiter-Glo ATP luminescence, 48 h | Potency, µM (doses to about 46.1 µM), inactives show at the top dose activity, negative = less viability, hits mostly cytotoxic | 360,000 tested, 1.6% active | AID 686970, 2013;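 further: NT is the 2HG producing partner of a matched IDH1 knockdown line; potency means the concentration at half of the fitted maximal effect; 0% = DMSO-treated cells and -100% = media-only wells without cells; nearly all actives have a fitted effect of over 55% in size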
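HT-1080-NT; 750 cells/well; 5% FBS RPMI; 48 h compound, 37 degrees C; CellTiter-Glo luminescence; curve fitting and curve-class assignment.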
Starred values were filed as active, the others as inactive; ! = not confirmed by another sample. Rows were chosen to be rich in hits. Some 19% of all compounds tested hit in one or more screens of this group. Unless noted, the call rests on the fitted dose curve; in most records, active means well fitted curve in the direction sought with a large enough effect; inconclusive means small, poorly fitted or top-dose-only effect, or another doubt; inactive means no such curve, though single readings can be large; an effect the other way counts as inactive or inconclusive. Unless noted, on the % scale 0 is the no-effect control and ±100 the full control effect.

What do the screens show for `O=C1NC(c2cccs2)Nc2sc3c(c21)CCCC3` (stereo not given)?
HT1080 IDH1KD tx: -1%; IL1B secr inh: 16; TDP1 cell noCPT: 3.3µM*; TDP1 cell CPT: 4.1µM*; HT1080NT lethal: -7%

What do the screens show for `CC(=O)Nc1cccc(-c2nc3ccccc3[nH]2)c1`?
HT1080 IDH1KD tx: 12%; IL1B secr inh: 10; TDP1 cell noCPT: 2%; TDP1 cell CPT: 8%; HT1080NT lethal: 18%

How did Cc1cc[n+](C2=C([O-])c3ccccc3C(=O)/C2=N\S(=O)(=O)c2cccs2)cc1C do in these assays?
HT1080 IDH1KD tx: -2%; IL1B secr inh: 54; TDP1 cell noCPT: inconclusive; TDP1 cell CPT: inconclusive; HT1080NT lethal: -3%

What do the screens show for `COc1ccc(-c2nc(/C=C3\C(C)=Nc4ccccc43)c(O)o2)cc1`?
HT1080 IDH1KD tx: 14%; IL1B secr inh: 36; TDP1 cell noCPT: 12µM*; TDP1 cell CPT: 6.5µM*; HT1080NT lethal: -2%

What do the screens show for `CCOC(=O)C1CCN(C(=O)Nc2cccc(Cl)c2)CC1`?
HT1080 IDH1KD tx: 8%; IL1B secr inh: 9; TDP1 cell noCPT: -3%; TDP1 cell CPT: 7%; HT1080NT lethal: 7%

How did NC(=O)c1ccsc1NC(=O)c1ccc([N+](=O)[O-])o1 do in these assays?
HT1080 IDH1KD tx: inconclusive; IL1B secr inh: -68*; TDP1 cell noCPT: 8.2µM*; TDP1 cell CPT: 13µM*; HT1080NT lethal: inconclusive

How did COc1cccc(NC(=O)CN(C)C(=O)c2ccc3c(c2)C(=O)N(CCC(C)C)C3=O)c1 do in these assays?
HT1080 IDH1KD tx: 0%; IL1B secr inh: 21; TDP1 cell noCPT: -7%; TDP1 cell CPT: -23%; HT1080NT lethal: -2%

What do the screens show for `O=C(COC(=O)c1ccccc1N1C(=O)C2C3CCC(C3)C2C1=O)c1ccccc1` (stereo not given)?
HT1080 IDH1KD tx: 8%; IL1B secr inh: 0; TDP1 cell noCPT: 6%; TDP1 cell CPT: 10%; HT1080NT lethal: 18%

Results for CC(=O)N1CC(c2ccccc2)C(c2ccc(Cl)cc2)=N1 (stereo not given) ?
HT1080 IDH1KD tx: -1%; IL1B secr inh: 0; TDP1 cell noCPT: inconclusive; TDP1 cell CPT: inconclusive; HT1080NT lethal: 4%

Results for COc1cccc2sc(N(Cc3cccnc3)C(=O)c3ccc4c(c3)OCCO4)nc12 ?
TDP1 cell noCPT: 16µM*; TDP1 cell CPT: inconclusive

Results for COc1ccc([C@@H]2[C@@H]3C(=O)N(C(C)(C)C)C(=O)[C@@H]3[C@]3(Cc4ccccc4)C(=O)N(c4cccc(Cl)c4)C(=O)N23)cc1 ?
HT1080 IDH1KD tx: -3%; IL1B secr inh: 2; TDP1 cell noCPT: inconclusive; TDP1 cell CPT: -20%; HT1080NT lethal: 0%

How did O=C(Nc1cccc(C(=O)N2CCN(c3ccccc3)CC2)c1)c1ccco1 do in these assays?
HT1080 IDH1KD tx: 19%; IL1B secr inh: inactive; TDP1 cell noCPT: -24%; TDP1 cell CPT: -23%; HT1080NT lethal: 2%

What do the screens show for `O=C(Cn1nnc(-c2ccccc2)n1)N/N=C/c1cccc([N+](=O)[O-])c1O`?
HT1080 IDH1KD tx: inconclusive; IL1B secr inh: 124; TDP1 cell noCPT: 21µM*; TDP1 cell CPT: inconclusive; HT1080NT lethal: -3%

What do the screens show for `Cc1ccccc1NCC(=O)N/N=C/c1c(C)c(C(=O)c2ccc(Cl)cc2)n2ccccc12`?
HT1080 IDH1KD tx: 5%; IL1B secr inh: 0; TDP1 cell noCPT: 16µM*; TDP1 cell CPT: 16µM*; HT1080NT lethal: -3%

Bioassay records (PubChem)
